Measured values: PubChem BioAssay AID1159580 (chemical genetic matrix, 2015)
The campaign covered roughly 5,500 compounds. About 2,000 (36%) were called active. Inconclusive results (about 18%) are left out. No stated cut-off is given here; in the data, active means normalized growth mostly below about 0.91 (no sharp cut-off); inconclusive means no clear call, values can overlap the other calls; inactive means mostly above about 0.92. The list shows a part of the results.

Assay: chemical genetic growth profiling, strain panel (AID 1159580);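 further: tested at 20 µM; growth read once vehicle control cultures reached saturation at 30 °C; 1 = growth at the plate median or of vehicle wells; lower values mean less growth of the strain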
Conditions: growth OD

Measured: normalized growth

COc1cc2c(cc1OC)[C@@H]1C(=O)c3ccc4c(c3O[C@@H]1CO2)CC(C(C)C)O4 (stereo partly drawn)
active: S. cerevisiae deletion strains, locus YKR001C, strain vps1, hits give low values 0.849
inactive: S. cerevisiae deletion strains, locus YKL009W, strain mrt4, hits give low values 1.01 | S. cerevisiae deletion strains, locus YKL068W, hits give low values 0.999 | S. cerevisiae deletion strains, locus YKL085W, strain MDH1 (second series), hits give low values 0.999 | S. cerevisiae deletion strains, locus YKL085W, strain MDH1, hits give low values 0.999 | S. cerevisiae deletion strains, locus YKL160W, strain elf1, hits give low values 0.978 | S. cerevisiae deletion strains, locus YKL190W, strain CNB1, hits give low values 0.998 | S. cerevisiae deletion strains, locus YKR026C, strain gcn3, hits give low values 0.991 | S. cerevisiae deletion strains, locus YKR091W, strain srl3, hits give low values 0.997 | S. cerevisiae deletion strains, locus YLL001W, strain dnm1, hits give low values 0.943 | S. cerevisiae deletion strains, locus YLL026W, hits give low values 0.98 | S. cerevisiae deletion strains, locus YLL041C, strain sdh2, hits give low values 1 | S. cerevisiae deletion strains, locus YLR027C, strain aat2, hits give low values 0.935 | S. cerevisiae deletion strains, locus YLR039C, strain RIC1, hits give low values 0.849 | S. cerevisiae deletion strains, locus YLR058C, strain SHM2, hits give low values 0.987 | S. cerevisiae deletion strains, locus YLR102C, strain apc9, hits give low values 1.01 | S. cerevisiae deletion strains, locus YLR113W, strain HOG1, hits give low values 1.02 | S. cerevisiae deletion strains, locus YLR221C, strain rsa3, hits give low values 0.966 | S. cerevisiae deletion strains, locus YLR258W, strain gsy2, hits give low values 0.985 | S. cerevisiae deletion strains, locus YLR262C, strain YPT6 (second series), hits give low values 0.897 | S. cerevisiae deletion strains, locus YLR262C, strain YPT6, hits give low values 0.822 | S. cerevisiae deletion strains, locus YLR268W, strain sec22, hits give low values 0.976 | S. cerevisiae deletion strains, locus YLR320W, strain mms22, hits give low values 0.923 | S. cerevisiae deletion strains, locus YLR330W, strain CHS5, hits give low values 1 | S. cerevisiae deletion strains, locus YLR342W, strain FKS1 (second series), hits give low values 0.999 | S. cerevisiae deletion strains, locus YLR342W, strain FKS1, hits give low values 0.975 | S. cerevisiae deletion strains, locus YLR357W, strain rsc2, hits give low values 0.958 | S. cerevisiae deletion strains, locus YLR370C, strain arc18, hits give low values 0.984 | S. cerevisiae deletion strains, locus YLR371W, strain rom2, hits give low values 1 | S. cerevisiae deletion strains, locus YLR384C, strain iki3, hits give low values 0.981 | S. cerevisiae deletion strains, locus YLR418C, strain cdc73, hits give low values 0.921 | S. cerevisiae deletion strains, locus YML016C, strain PPZ1, hits give low values 1 | S. cerevisiae deletion strains, locus YML032C, strain rad52, hits give low values 1 | S. cerevisiae deletion strains, locus YML120C, strain ndi1, hits give low values 0.986 | S. cerevisiae deletion strains, locus YML124C, strain tub3, hits give low values 0.999 | S. cerevisiae deletion strains, locus YMR058W, strain fet3, hits give low values 0.983 | S. cerevisiae deletion strains, locus YMR078C, strain ctf18, hits give low values 0.996 | S. cerevisiae deletion strains, locus YMR125W, strain sto1, hits give low values 0.99 | S. cerevisiae deletion strains, locus YMR129W, hits give low values 0.979 | S. cerevisiae deletion strains, locus YMR205C, strain PFK2, hits give low values 0.924 | S. cerevisiae deletion strains, locus YMR223W, strain ubp8, hits give low values 1 | S. cerevisiae deletion strains, locus YMR231W, strain pep5, hits give low values 0.992 | S. cerevisiae deletion strains, locus YMR263W, strain SAP30, hits give low values 1 | S. cerevisiae deletion strains, locus YMR307W, strain GAS1, hits give low values 0.872 | S. cerevisiae deletion strains, locus YNL067W, strain RPL9B, hits give low values 0.993 | S. cerevisiae deletion strains, locus YNL071W, strain lat1, hits give low values 0.93 | S. cerevisiae deletion strains, locus YNL183C, strain NPR1, hits give low values 0.983 | S. cerevisiae deletion strains, locus YNL209W, strain ssb2, hits give low values 0.995 | S. cerevisiae deletion strains, locus YNL233W, strain BNI4, hits give low values 0.986 | S. cerevisiae deletion strains, locus YNL248C, strain rpa49, hits give low values 0.98 | S. cerevisiae deletion strains, locus YNL250W, strain rad50, hits give low values 1 | S. cerevisiae deletion strains, locus YNL271C, strain bni1, hits give low values 1.02 | S. cerevisiae deletion strains, locus YNL298W, strain CLA4, hits give low values 1.01 | S. cerevisiae deletion strains, locus YNL307C, strain MCK1, hits give low values 0.986 | S. cerevisiae deletion strains, locus YNL322C, strain KRE1 (second series), hits give low values 0.985 | S. cerevisiae deletion strains, locus YNR049C, strain mso1, hits give low values 0.997 | S. cerevisiae deletion strains, locus YNR052C, strain pop2, hits give low values 1.01 | S. cerevisiae deletion strains, locus YOL006C, strain TOP1, hits give low values 0.897 | S. cerevisiae deletion strains, locus YOL012C, strain htz1 1.16 | S. cerevisiae deletion strains, locus YOL147C, strain pex11, hits give low values 0.999 | S. cerevisiae deletion strains, locus YOR001W, strain rrp6, hits give low values 0.966 | S. cerevisiae deletion strains, locus YOR061W, strain CKA2, hits give low values 0.998 | S. cerevisiae deletion strains, locus YOR069W, strain VPS5, hits give low values 1.01 | S. cerevisiae deletion strains, locus YOR070C, strain gyp1, hits give low values 0.961 | S. cerevisiae deletion strains, locus YOR080W, strain dia2, hits give low values 0.974 | S. cerevisiae deletion strains, locus YOR083W, strain WHI5, hits give low values 0.98 | S. cerevisiae deletion strains, locus YOR106W, strain vam3, hits give low values 1.02 | S. cerevisiae deletion strains, locus YOR136W, strain idh2, hits give low values 1 | S. cerevisiae deletion strains, locus YOR144C, strain elg1, hits give low values 0.992 | S. cerevisiae deletion strains, locus YOR184W, strain ser1, hits give low values 0.925 | S. cerevisiae deletion strains, locus YOR231W, strain MKK1, hits give low values 1.05 | S. cerevisiae deletion strains, locus YOR265W, strain rbl2, hits give low values 0.989 | S. cerevisiae deletion strains, locus YOR270C, strain vph1, hits give low values 0.939 | S. cerevisiae deletion strains, locus YOR290C, strain snf2, hits give low values 0.989 | S. cerevisiae deletion strains, locus YOR316C, strain cot1, hits give low values 0.999 | S. cerevisiae deletion strains, locus YPL051W, strain arl3, hits give low values 0.941 | S. cerevisiae deletion strains, locus YPL055C, strain LGE1, hits give low values 0.929 | S. cerevisiae deletion strains, locus YPL078C, strain atp4, hits give low values 0.982 | S. cerevisiae deletion strains, locus YPL106C, strain sse1, hits give low values 1 | S. cerevisiae deletion strains, locus YPL240C, strain hsp82, hits give low values 1.01 | S. cerevisiae deletion strains, locus YPL241C, strain CIN2, hits give low values 1 | S. cerevisiae deletion strains, locus YPL256C, strain CLN2, hits give low values 1.05 | S. cerevisiae deletion strains, locus YPR119W, strain clb2, hits give low values 1 | S. cerevisiae deletion strains, locus YPR141C, strain kar3, hits give low values 1 | S. cerevisiae deletion strains, locus YPR163C, strain tif3, hits give low values 1.01 | S. cerevisiae deletion strains, locus YPR167C, strain met16, hits give low values 1 | S. cerevisiae deletion strains, strain wtn01, hits give low values 1.01 | S. cerevisiae strains, strain wild type, hits give low values 0.987
